# From PubChem BioAssay
# In the library only some 3% were active in any assay of this set; here they are far more common.
# GDH-TPI counter-1: GDH-TPI coupling enzyme inhibitors, primary screen, artefact control for M. tuberculosis FBA inhibitor project, biochemical, absorbance, full deck. GDH-TPI coupled enzyme counterscreen, NADH absorbance. inhibition, % at 4.8 µM. hit rate 1.2% among 360,000; in the data active = inhibition above about 30%
# Vc quorum ag: inducers of Vibrio cholerae quorum light production without autoinducers, primary screen, BH1578 luxS cqsA deficient, single point; V. cholerae BH1578 lux reporter, luminescence, 6 h; activation, % at 18.7 µM; hit rate 0.16% among 350,000; AID 588436, 2011; in the data active = activation mostly above about 9.7%, no sharp cut-off
# Mtb FBA inh: Mtb FBA enzyme inhibitors, primary screen, biochemical, fluorescence, strain H37Rv; Fructose-bisphosphate aldolase (Mycobacterium tuberculosis (strain ATCC 25618 / H37Rv)), …; purified M. tuberculosis FBA, fluorescence read-out; inhibition, % at 1 µM; hit rate 2.3% among 360,000; AID 588726, 2011
# Target sequence (P9WQA3 whole entry, looked up): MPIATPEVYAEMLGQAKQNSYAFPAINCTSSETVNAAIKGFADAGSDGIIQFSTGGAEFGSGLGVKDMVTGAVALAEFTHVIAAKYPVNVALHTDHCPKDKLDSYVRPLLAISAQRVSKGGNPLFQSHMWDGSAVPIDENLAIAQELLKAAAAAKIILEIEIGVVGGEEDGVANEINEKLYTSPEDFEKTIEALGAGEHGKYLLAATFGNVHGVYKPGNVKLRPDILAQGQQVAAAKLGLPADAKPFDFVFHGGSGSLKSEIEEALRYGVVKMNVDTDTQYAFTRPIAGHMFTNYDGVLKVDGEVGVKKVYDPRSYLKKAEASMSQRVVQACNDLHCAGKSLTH
# BioA inh: M. tuberculosis BioA enzyme inhibitors, primary screen, biochemical, plate reader, single point, HTS; 7,8-diaminopelargonic acid synthase BioA (Mycobacterium tuberculosis); hit rate 0.096% among 360,000; purified M. tuberculosis BioA enzyme; inhibition, % at 9.99 µM; AID 602481, 2012; in the data active = inhibition above about 40%
# Mtb FBA inh conf: M. tuberculosis aldolase blockers, biochemical, fluorescence, strain H37Rv, confirmation; shares compounds with Mtb FBA inh; purified M. tuberculosis FBA, fluorescence read-out; inhibition, % at 1 µM; hit rate 78% among 5,600
# GDH-TPI counter-2: GDH-TPI coupling enzyme inhibitors, artefact control for M. tuberculosis FBA inhibitor project, biochemical, fluorescence, high throughput. shares compounds with Mtb FBA inh. GDH-TPI coupled enzyme counterscreen. inhibition, % at 1 µM. hit rate 81% among 5,600. AID 652141, 2013; in the data active = inhibition above about 10%
# Numbers stand for hits; 0 = inactive; - = no result shown; + = active, no number. Cut-off read from the data, not from the text of the source, unless noted: active = inhibition above about 27%; inactive = the rest.
SMILES,GDH-TPI counter-1,Vc quorum ag,Mtb FBA inh,BioA inh,Mtb FBA inh conf,GDH-TPI counter-2
CCCN(CCC)CCCNC(=O)c1cc2c(=O)[nH]c3ccccc3c2s1,0,0,70,0,+,194
CCCc1cc(=O)n2[nH]c(C)c(-c3ccccc3)c2n1,0,0,27,0,0,0
COc1ccc(NC(=O)Nc2cccc3c2O[C@H](CN(C)C(=O)Nc2ccc4c(c2)OCO4)[C@H](C)CN([C@@H](C)CO)C3=O)cc1,-,-,-,0,-,-
C[C@H](CO)N1C[C@H](C)[C@@H](CN(C)C(=O)C2CC2)Oc2cc(Br)ccc2S1(=O)=O,-,-,-,0,-,-
CCOC(=O)N1CCN(C(=O)COc2ccc3c(c2)C(=O)CC2(CCN(C(C)=O)CC2)O3)CC1,0,0,63,0,139,120
Cc1ccc(N2CC(=O)N(NC(=O)c3sc4nc(C)cc(C)c4c3N)CC2=O)cc1,0,0,48,-,59,47
COc1ccccc1Oc1coc2c(CN3CCOCC3)c(O)ccc2c1=O,0,0,80,-,+,156
CCCCC(=O)Nc1ccc2oc(-c3ccncc3)nc2c1,0,0,0,-,-,-
Cc1cc(N2CCOCC2)nc2ccc(NC(=S)NC(C)C)cc12,0,0,37,0,108,96
COc1ccc(-c2nnc(-c3ccc(C)cc3)o2)cc1,0,0,62,0,0,0
Oc1c(Cl)cc(Cl)cc1/C=N/NC(=S)NC1CC2C=CC1C2 (centres undefined),0,0,35.1,0,58.6,57.0
CCCN1[C@@H]2c3ccc(/C=C/c4ccccc4)c(=O)n3C[C@@H]2[C@@H](CO)[C@@H]1C(=O)N1CCOCC1,-,-,-,0,-,-
CN(C)c1ccc(-[n+]2c(-c3ccccc3)cc(-c3ccccc3)cc2-c2ccccc2)cc1,0,0,0,-,-,-
COC(=O)C1=CN(Cc2ccc(C)cc2)C=C(C(=O)OC)C1c1ccc(F)c(F)c1,0,0,0,0,-,-
Cc1ccc(NC(=O)c2sc3nc(N4CCOCC4)c4c(c3c2N)CC(C)(C)OC4)cc1,0,0,0,0,-,-
CCN(CC)c1ccc2c(C)c(Cl)c(=O)oc2c1,0,0,67,-,65,54
C[C@@H]1CN([C@H](C)CO)C(=O)c2cc(NC(=O)CCCCCC(=O)Nc3ccccc3N)ccc2O[C@H]1CN(C)S(C)(=O)=O,-,-,-,0,-,-
CCOc1ccc(-c2cc(C(=O)NCCCn3ccnc3)c3ccccc3n2)cc1,0,0,33,-,43,33
CC=Cc1ccc2n(c1=O)C[C@@H]1[C@@H](CO)[C@H](C(=O)N3CCCCC3)N(Cc3ccccc3OC)[C@H]21 (mixture of isomers),-,-,-,0,-,-
COc1cc(C(=O)NCCNc2nc3ccc(C)cc3cc2C#N)cc(OC)c1OC,0,0,39,0,94,80
COc1ccc(CSc2ccc(-c3nc4ccccn4c3NCc3ccccc3)cc2OC)cc1,0,0,34.3,0,30.5,27.8
CC1(C)CC(=O)C(C=Nc2cc(C(=O)c3ccccc3)ccc2N)=C(O)C1,0,0,0,-,-,-
O=C(NCc1ccco1)c1ccc2ccccc2n1,0,0,0,-,-,-
COc1ccccc1N1Cc2ccc(OC)c(OC)c2C1=O,0,0,0,0,-,-
COc1ccccc1CCNC(=O)C(=O)c1cn(CC(=O)N2CCOCC2)c2ccccc12,0,0,80,0,104,85
SMILES,GDH-TPI counter-1,Vc quorum ag,Mtb FBA inh,BioA inh,Mtb FBA inh conf,GDH-TPI counter-2
NC(=O)c1nsc(C(=O)N(c2ccccc2F)C(C(=O)NCc2ccccc2)c2ccc(O)cc2)c1N (centres undefined),0,0,45,0,0,0
Cc1ccc(/C=N/n2cc(-c3ccccc3)[nH]c2=S)s1,0,0,0,0,-,-
COc1ccc2[nH]c(-c3ccc(C)cc3)cc(=O)c2c1,0,0,44,0,+,165
CC1CC(C)CN(C(=O)c2ccc3c(c2)N(Cc2ccccc2)CCS3)C1 (centres undefined),0,0,0,0,-,-
CNc1cncc(-c2ccc(OC)c(OC)c2)n1,0,0,57.7,0,78.2,62.9
Cc1noc(C)c1S(=O)(=O)Nc1ccc2c(c1)C(=O)N([C@H](C)CO)C[C@H](C)[C@@H](CN(C)S(=O)(=O)c1ccccc1)OCCCC[C@@H](C)O2,-,-,-,0,-,-
Cc1ccc(S(=O)(=O)c2cc3ccccc3oc2=O)cc1,0,0,0,-,-,-
CC(=O)N(C)C[C@H]1Oc2ncc(-c3cccnc3)cc2C(=O)N([C@@H](C)CO)C[C@H]1C,-,-,-,0,-,-
N=C(N)SCc1nc2ccccc2c(=O)n1-c1ccccc1,0,0,0,-,-,-
C[C@@H]1CN([C@@H](C)CO)S(=O)(=O)c2ccc(C3=CCCCC3)cc2O[C@H]1CN(C)S(=O)(=O)c1ccc(F)cc1,-,-,-,0,-,-
COc1ccc(NC(=O)N(C)C[C@H]2Oc3ccc(NC(=O)Cc4cn(C)c5ccccc45)cc3CC(=O)N([C@H](C)CO)C[C@@H]2C)cc1,-,-,-,0,-,-
Cc1cc(C)cc(Cn2c3ccc(NC(=S)NC4CCCCC4)cc3c(=O)n2C)c1,0,0,0,0,-,-
CS(=O)(=O)Nc1ccc(C2=NN(C(=O)c3ccco3)C(c3ccc(F)cc3)C2)cc1 (centres undefined),0,0,74,-,62,48
CNc1cc(-c2ccc(OC)c(OC)c2)ncn1,0,0,0,0,-,-
CC(=O)N(C)c1ccc(NC(=S)Nc2cccc3ccccc23)cc1,0,0,0,-,-,-
C=CCOc1cccc(CNc2cccc(C(=O)O)c2)c1,0,0,27.5,0,0,0
COc1ccc2oc(C(=O)OCC(=O)Nc3ccc(NC(C)=O)cc3)c(C)c2c1,0,0,27,0,94,80
COCc1nnc(NC(=O)c2ccccc2Oc2ccccc2)s1,0,0,73.0,0,158.4,119.2
CS(=O)(=O)N(CC(=O)N/N=C/c1cc([N+](=O)[O-])ccc1Cl)c1ccccc1,0,0,0,-,-,-
CCCC(c1nnnn1Cc1ccc(OC)cc1)N1CCN(c2ccccc2)CC1 (centres undefined),0,0,0,0,-,-
COCCCn1cnc2c(c1=O)c1nc3ccccc3nc1n2-c1ccc(C)cc1,0,0,0,0,-,-
C[C@H](CO)N1C[C@H](C)[C@@H](CN(C)S(=O)(=O)c2ccc(-c3ccccc3)cc2)OCc2cnnn2CCCC1=O,-,-,-,0,-,-
COc1ccc2oc(-c3ccncc3)cc(=O)c2c1,0,0,30,0,+,+
CSCC[C@H](NC(=O)c1ccc2ccccc2c1)C(=O)N1CCC2(CC1)NCCc1[nH]cnc12,0,0,0,0,-,-
Cc1cc(C(=O)N/N=C/c2ccc3c(c2)OCO3)c(C)o1,0,0,0,0,-,-
Cc1cccc(NC(=O)/C(C#N)=C/c2ccc[nH]2)c1C,0,0,0,0,-,-
COC(=O)c1sc2nc(-c3ccco3)ccc2c1N,0,0,0,-,-,-
